This is an account of results in PubChem BioAssay (EPA / NIEHS).

One experiment has as its system SERPINA7 (gene 6906). Briefly: CCTE_GLTED_hTBG: CCTE's human Thyroxine-binding Globulin (TBG) Inhibition Assay, Great Lakes Toxicology and Ecology Division (GLTED) Lab (AID 2284343).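 Also: active chemicals lower fluorescence versus DMSO baseline by displacing probe.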 In a few lines:
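Human thyroxine-binding globulin was exposed to each chemical for 2 hours, during which the ANSA probe could be displaced. Fluorescence was then measured at 380/475 nm, and loss of signal was analysed relative to DMSO.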

A short description of experiment [1]: CCTE_Deisenroth_5AR_NBTE_donor: CCTE's 5alpha-reductase NanoBRET Target Engagement Assay […], Deisenroth Lab (AID 2284319; active = hit-call score of the fitted dose curve at least 0.9, where 1 is the maximum; inactive = score below 0.9). The conditions noted are these: actives raise or lower the signal. The method, boiled down:
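HEK293T cells transiently expressing SRD5A2-NanoLuc, exposed 5 h to chemicals (8 points, 10 nM - 29.9 uM), with testosterone tracer for the final 2 h. Donor luminescence at 460 nm read after Nano-Glo substrate plus extracellular NanoLuc inhibitor; bidirectional fit versus DMSO.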
(In general: Bioluminescence resonance energy transfer reports proximity on the nanometre scale.)

The nature of experiment [2]: CCTE_Deisenroth_5AR_NBTE_acceptor: CCTE's 5alpha-reductase NanoBRET Target Engagement Assay - Autofluorescence Screen, Deisenroth Lab (AID 2284321; active = hit-call score of the fitted dose curve at least 0.9, where 1 is the maximum; inactive = score below 0.9;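 also: compound fluorescence in the acceptor channel under 460 nm excitation flags autofluorescence artifacts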). The conditions noted are these: actives raise or lower the signal. In a few lines:
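Chemicals diluted to a nominal 100 uM in DMSO were scanned at 460 nm excitation. Samples were read in three independent runs (n=3). Gain or loss of acceptor signal was fitted relative to DMSO.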

The subject of the next experiment is SRD5A2 (gene 6716). The experiment in a line: CCTE_Deisenroth_5AR_NBTE_ratio: CCTE's 5alpha-reductase NanoBRET Target Engagement Assay - Ratio, Deisenroth Lab (AID 2284322; active = hit-call score of the fitted dose curve at least 0.9, where 1 is the maximum; inactive = score below 0.9). The conditions noted are these: actives raise or lower the signal. In a few lines:
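HEK293T cells transiently expressing an SRD5A2-NanoLuc fusion (20 h post-transfection) were exposed to test chemical (10 nM - 29.9 uM, 8 points) for 3 h, then testosterone tracer for a further 2 h. Acceptor/donor BRET ratio was fitted bidirectionally against DMSO baseline.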

The test system of experiment [3] is Brachyury (BRA) Protein Expression, Deisenroth Lab, TBXT (gene 6862). Briefly: CCTE_Deisenroth_DEVTOX-GLR_legacy_Bra: (Legacy) CCTE's DevTox GLR-Endo Assay Evaluation of Brachyury (BRA) Protein Expression, Deisenroth Lab (AID 2284329; active = hit-call score of the fitted dose curve at least 0.9, where 1 is the maximum; inactive = score below 0.9). In a few lines:
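Readout: percent Bra+ cells by high-content fluorescence imaging, Bra+ meaning mean intensity 5x BMAD over pluripotent control median. RUES2-GLR cells dosed twice over 48 h differentiation; DMSO-control median subtracted before concentration-response fitting.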

Experiment [4] in a line: CCTE_Deisenroth_DEVTOX-GLR_legacy_CellCount: (Legacy) Viability Assessment in CCTE's DevTox GLR-Endo Assay, Deisenroth Lab (AID 2284331; active = hit-call score of the fitted dose curve at least 0.9, where 1 is the maximum; inactive = score below 0.9). The settings on record: actives raise or lower the signal. The method, boiled down:
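Human pluripotent RUES2-GLR cells differentiated 48 h with two 24-h-interval exposures, 10-point 1 nM–200 uM series, 0.2% DMSO. Fixed nuclei counted by high-content imaging (5 fields/well); bidirectional fit vs DMSO, n≥4.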

Experiment [5] deals with SRY-box transcription factor 17 (SOX17) Protein Expression, Deisenroth Lab, SOX17 (gene 64321). The experiment in a line: CCTE_Deisenroth_DEVTOX-GLR_legacy_Sox17: (Legacy) CCTE's DevTox GLR-Endo Assay Evaluation of SRY-box transcription factor 17 (SOX17) Protein Expression, Deisenroth Lab (AID 2284341; active = hit-call score of the fitted dose curve at least 0.9, where 1 is the maximum; inactive = score below 0.9). The settings on record: actives raise or lower the signal. In a few lines:
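RUES2-GLR human pluripotent cells differentiated toward endoderm for 48 h, dosed twice at 24 h intervals (1 nM–200 uM, 10 points). Imaging gives % SOX17+ cells (intensity >5x BMAD above pluripotent control median); bidirectional fit versus 0.2% DMSO.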

Experiment [6] deals with SRY-box transcription factor 2 (SOX2) Protein Expression, Deisenroth Lab, SOX2 (gene 6657). Briefly: CCTE_Deisenroth_DEVTOX-GLR_legacy_Sox2: (Legacy) CCTE's DevTox GLR-Endo Assay Evaluation of SRY-box transcription factor 2 (SOX2) Protein Expression, Deisenroth Lab (AID 2284346; active = hit-call score of the fitted dose curve at least 0.9, where 1 is the maximum; inactive = score below 0.9). In a few lines:
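Read-out: fraction of Sox2+ cells by high-content fluorescence imaging of fixed RUES2-GLR cells after 48 h differentiation with two 24 h-spaced exposures. Positivity cutoff 5x BMAD above endoderm control median; 0.2% DMSO median subtracted.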

Experiment [7] has as its system SRY-box transcription factor 17 (SOX17) Protein Expression, Deisenroth Lab, SOX17 (gene 64321). The experiment in a line: CCTE_Deisenroth_DEVTOX-GLR_Endo_SOX17: CCTE's DevTox GLR-Endo Assay Evaluation of SRY-box transcription factor 17 (SOX17) Protein Expression, Deisenroth Lab (AID 2284413; active = hit-call score of the fitted dose curve at least 0.9, where 1 is the maximum; inactive = score below 0.9). The method, boiled down: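 Human RUES2-GLR cells carrying an inducible fluorescent reporter are differentiated in defined media for 48 h and dosed twice, 24 h apart. After fixation and nuclear staining, imaging yields SOX17+ cell percentage relative to 0.2% DMSO-treated differentiated cells.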

The subject of experiment [8] is Brachyury (BRA) Protein Expression, TBXT (gene 6862). Briefly: CCTE_Deisenroth_DEVTOX-GLR_Endo_BRA: CCTE's DevTox GLR-Endo Assay Evaluation of Brachyury (BRA) Protein Expression, Deisenroth Lab (AID 2284417; active = hit-call score of the fitted dose curve at least 0.9, where 1 is the maximum; inactive = score below 0.9). The method, boiled down:
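RUES2-GLR pluripotent cells differentiated 48 h with two chemical exposures 24 h apart, 10-point range 1 nM - 200 uM. Percentage of BRA+ cells per total count by high-content imaging, minus 0.2% DMSO control.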

Experiment [9] can be described thus: TAMU_PeakParms_SingleDonor1434_Asystole: Texas A&M University (TAMU) 1.5-hr Human Induced Pluripotent Stem Cell (iPSC)-derived Cardiomyocytes Calcium (Ca+2) Flux Assay for Cardiotoxicity: Asystole (quiescence of beating) (AID 2284328). In a few lines: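 Donor 1434 iPSC-cardiomyocytes exposed 90 min at 37C, 5% CO2, to 0.2, 1, 10 and 100 uM in 0.5% DMSO. Ca2+ dye fluorescence gave average peak frequency; POD is EC95, a 95% beat-rate drop versus controls.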

Experiment [10] is described as follows: VALA_TUBHUV_Antagonist_TubuleLength: VALA Sciences human Umbilical Vein Endothelial Tubule Formation (TUBHUV) Antagonism Assay (AID 2284325). The method, boiled down:
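Tubule length was imaged via CD31 immunofluorescence after a further 3-day compound exposure in 10 ng/ml VEGF, following 3-day pre-culture of HUVEC with HDF at 1:3. Vehicle 0.1% DMSO; suramin (100 uM) inhibition control.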

Experiment [11] can be described thus: VALA_TUBHUV_Agonist_TubuleLength: VALA Sciences human Umbilical Vein Endothelial Tubule Formation (TUBHUV) Agonism Assay (AID 2284337). In a few lines: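 Tubule length quantified by CD31 immunofluorescence imaging after fixation. HUVEC-HDF co-cultures (1:3) pre-grown 3 days with 10 ng/ml VEGF, then dosed 3 days in VEGF medium; 0.1 % DMSO vehicle baseline.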

The nature of experiment [12]: VALA_TUBIPS_Agonist_CellCount: Viability Assessment in the VALA Sciences human iPS-derived Endothelial Tubule Formation (TUBIPS) Agonism Assay (AID 2284338). How it is done: (§1) VALA_TUBIPS_Agonist is a cell-based, multiplexed assay that uses human iPS-derived endothelial cells (iPSC). Measurements were taken 72 hours after chemical dosing in a 96-well plate.VALA_TUBIPS_Agonist_CellCount is the one of two assay components measured from the VALA_TUBIPS_Agonist assay. It is designed to make measurements of viability, a form of viability reporter, as detected with fluorescence intensity signals by HCS Fluorescent Imaging technology. Data from the assay component VALA_TUBIPS_Agonist_CellCount was analyzed at the endpoint, VALA_TUBIPS_Agonist_CellCount, in the positive analysis fitting direction relative to DMSO as the negative control and baseline of activity. Using a type of viability reporter, loss-of-signal activity can be used to understand viability. To generalize the intended target to other relatable targets, this assay endpoint is annotated to the cell cycle intended target family, where the subfamily is cell count.
(§2) […]

Experiment [13] in a line: VALA_TUBIPS_Antagonist_CellCount: Viability Assessment in the VALA Sciences human iPS-derived Endothelial Tubule Formation (TUBIPS) Antagonism Assay (AID 2284335). As for the experimental part: as §1, with “96-well plate.VALA_TUBIPS_Antagonist_CellCount” for “96-well plate.VALA_TUBIPS_Agonist_CellCount”, “the VALA_TUBIPS_Antagonist” for “the VALA_TUBIPS_Agonist”, “component VALA_TUBIPS_Antagonist_CellCount” for “component VALA_TUBIPS_Agonist_CellCount”, “endpoint, VALA_TUBIPS_Antagonist_CellCount,” for “endpoint, VALA_TUBIPS_Agonist_CellCount,”
as §2

Experiment [14] in a line: VALA_MIGHUV1_ScratchOnly_WoundArea: VALA Sciences human Umbilical Vein Endothelial Cell Migration (MIGHUV) Assay, Area of Scratch Wound Inhibited Recovery (AID 2284336). In a few lines: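 Wound area remaining after 24 h recovery imaged by Hoechst nuclear fluorescence in scratched HUVEC cultures, chemicals added within 30 min of scratching across a 6-point series. Gain of signal fitted against 0.1% DMSO; cytochalasin D positive control.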

The nature of experiment [15]: IUF_NPC1_cytotoxicity_72hr: Cytotoxicity Assessment at 72 hours in the Leibniz Research Institute for Environmental Medicine (IUF) Neural Progenitor Cell Proliferation Assay (NPC1) (AID 2284332).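 Also: rising LDH signal means more cytotoxicity.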 In a few lines: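 Membrane-integrity loss is scored from LDH released into the medium, detected as resorufin fluorescence, with activity fitted upward relative to baseline. Test material stays on human fetal-derived progenitor spheres for 72 h.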

A short description of experiment [16]: CCTE_Mundy_HCI_iCellGluta_NOG_NeuronCount: CCTE's Neurite Outgrowth Assay in iCellGluta cells for Neuron Count, Mundy Lab (AID 2284340).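 Also: cells fixed about 48 h after compound addition.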 In a few lines: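 Neuron count read by automated high-content imaging of Hoechst 33342 and betaIII-tubulin/Alexa Fluor-488 labelling in human iPSC glutamatergic neurons. Activity fitted relative to DMSO.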
A short description of experiment [17]: CCTE_Mundy_HCI_iCellGluta_NOG_NeuriteCount: CCTE's Neurite Outgrowth Assay in iCellGluta cells for Neurite Count, Mundy Lab (AID 2284342).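 Also: chemical exposure about 48 hours starting 2 hours after plating.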
Experiment [18] in a line: VALA_MIGHUV1_ScratchOnly_CellCount: Viability Assessment in the VALA Sciences human Umbilical Vein Endothelial Cell Migration (MIGHUV) Assay, Scratch Wound Inhibited Recovery (AID 2284327). The method, boiled down: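 Hoechst-stained nuclei in the scratch wound were counted by high-content imaging after a 24 h recovery period. Scratched HUVEC monolayers received 6-point concentration series, triplicate, in 0.1% DMSO, fit against DMSO.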

Results filed as inconclusive are left out. The source made the active and inactive calls. The calls were made as follows, unless noted: active = hit-call score of the fitted dose curve at least 0.9, where 1 is the maximum; inconclusive = response in the unintended direction; inactive = score below 0.9.

One may read the AC50 as the concentration at which the activity in the assay is half-maximal. As for `CCC(C)N(C)C(=O)c1cc2ccccc2c(-c2ccccc2Cl)n1` (stereo unspecified), the AC50 in the experiment with SERPINA7 (gene 6906) was 38.1 µM (active).
Consider `C/C=C/C=C/C(=O)O`, for which the molecule was called inactive (in experiment [1]; in experiment [2]; with SRD5A2 (gene 6716)).
In the case of `Cc1cn([C@H]2C=C[C@@H](CO)O2)c(=O)[nH]c1=O`, the call in experiment [3], in experiment [4], in experiment [5], in experiment [6], in experiment [7] and in experiment [8] was inactive.
As for `CCc1nc(N)nc(N)c1-c1ccc(Cl)cc1`, the outcome in experiment [9] was inactive.
Still for that read-out and setting: the entry for `Nc1nc(=S)c2[nH]cnc2[nH]1` is “inactive”.
For `CCCCc1nc2cccnc2n1Cc1ccc(-c2ccccc2-c2nnn[nH]2)cc1`, in the experiment on SERPINA7 (gene 6906), the AC50 is 33.7 µM (active).
On to `Cc1ccc(C(C)(C)C)c(O)c1`, for which the AC50 in the experiment with SERPINA7 (gene 6906) is 26.7 µM (active).
Turning to `CCCCC(CC)COP(=O)(OCC(CC)CCCC)OCC(CC)CCCC` (stereo unspecified), the AC50 in experiment [10] is 10 µM (active); in [12], 0.00227 µM (active). In addition, the outcome in experiment [11] was inactive.
Consider `Nc1nc(Cl)nc2c1ncn2[C@H]1C[C@H](O)[C@@H](CO)O1`, for which the AC50 in experiment [10] was 0.703 µM (active); in [13], 0.956 µM (active); in experiment [14] it was 23.2 µM (active); in experiment [11] it was 15.2 µM (active); in experiment [12], 0.23 µM (active).
Take `CCCCC(CC)COC(=O)CCCCCCCC(=O)OCC(CC)CCCC` (stereo unspecified): the result (in [1]; in experiment [2]; in the experiment with SRD5A2 (gene 6716)) was inactive.
As for `Cc1cc(Cc2ccc(N)c(C)c2)ccc1N`, the half-maximal activity concentration (AC50) with SERPINA7 (gene 6906) was 24 µM (active).
Regarding `CCCCCCC(C=O)=Cc1ccccc1`, in the experiment with SERPINA7 (gene 6906), the AC50 is 21.5 µM (active).
Same read-out and setting: the figure for `O=C(Oc1ccccc1)c1cccc(C(=O)Oc2ccccc2)c1` is 9.91 µM (active).
In the case of `O=C(O)CC(O)(CC(=O)O)C(=O)O`, the result in experiment [9] was inactive.
Consider `S=c1[nH]c2ccccc2s1`, for which the AC50 with SERPINA7 (gene 6906) was 36.4 µM (active).
In the case of `O=C(O)c1cccnc1`, the call in experiment [3], in experiment [4], in [5], in [6], in [7] and in [8] was inactive.
For the molecule `OCC(O)CO`, the molecule was classed as inactive in [15], in experiment [16] and in experiment [17].
Take `COC(=O)[C@H]1[C@H]2C[C@@H]3c4[nH]c5cc(OC)ccc5c4CCN3C[C@H]2C[C@@H](OC(=O)c2cc(OC)c(OC)c(OC)c2)[C@@H]1OC`: the AC50 in experiment [10] is 84.3 µM (active). For the same molecule, the call in experiment [18], in experiment [9], in [13], in experiment [14], in [11] and in experiment [12] was inactive.
